“And” between values parts separate entries of the source, which are not always exact repeats. Equal values may be shown once. Records with an inconclusive call do not appear. Entries that show only a call come without a potency. The source made the active and inactive calls. Calls follow the shape of the dose curve; as a rule, active = well fitted cell-killing curve with a large enough effect in the repeat runs; inconclusive = weak or mixed curves, or effect the other way; inactive = flat fitted curve, though single readings scatter.
assay: qHTS assay to identify small molecule agonists of the estrogen receptor beta (ER-beta) signaling pathway - cell viability counter screen (AID 1259380); conditions: ER-beta-bla HEK293T viability, CellTiter-Glo luminescence, 16 h; series mostly up to 92.4 µM; also: nearly all actives have a fitted effect of over 30% in size
Excerpt: National Center for Advancing Translational Sciences [NCATS]
NIH Chemical Genomics Center [NCGC]
U.S. Environmental Protection Agency [EPA]
National Institutes of Environmental Health Sciences [NIEHS]
National Toxicology Program [NTP]
U.S. Food and Drug Administration [FDA]
Estrogen receptor (ER), a nuclear hormone receptor, plays an important role in development, metabolic homeostasis and reproduction. Two subtypes of ER, ER-alpha and ER-beta, have similar expression patterns with some uniqueness in both types. Endocrine disrupting chemicals (EDCs) and their interactions with steroid hormone receptors like ER causes disruption of normal endocrine function. To identify the compounds that activate ER signaling, an ER beta-UAS-bla GripTite cell line (Life Technologies, Madison, WI, USA) containing a beta-lactamase reporter gene under the control of an UAS response element was used to screen Tox21 10K compound library. The cytotoxicity of the Tox21 compound library against the ER-beta-bla cell line was tested in parallel by measuring the cell viability using CellTiter-Glo assay in the same wells.
Tox21 Assay Protocol Summary:
ER-beta-UAS-bla HEK293T cells were dispensed at 2,000 cells/5 uL of assay medium containing 2% charcoal stripped FBS per well into black wall/clear-bottom 1536-well plates using a Multidrop Combi (ThermoFisher Scientific, Waltham, MA) dispenser. After the assay plates were incubated at a 37C and 5% CO2 for 6 hr, 23 nL of compounds dissolved in DMSO, positive controls or DMSO only was transferred to the assay plate by a Pintool station (Kalypsys, San Diego, CA). The plates were incubated at 37C and 5% CO2 for 16 hr. Then 1 uL of LiveBLAzerTM B/G FRET substrate was added using a BioRAPTR FRD (Flying Reagent Dispenser, Aurora Discovery, San Diego, CA) and then the plates were incubated at room temperature for 2 hours, and fluorescence intensity was measured by an Envision plate reader (PerkinElmer, Shelton, CT). For cell viability readout that measures cytotoxicity, 4 uL/well of CellTiter-Glo reagent was added into the assay plates using a FRD. After 30 min incubation at room temperature, the luminescence intensity in the plates was measured using a ViewLux (PerkinElmer) plate reader.
Potency is read from the fitted curve at half-maximal effect.

SMILES	Potency
NC(=S)c1c(Cl)cccc1Cl	inactive
CN1C[C@H](C(=O)N[C@]2(C)O[C@@]3(O)[C@@H]4CCCN4C(=O)[C@H](Cc4ccccc4)N3C2=O)C=C2c3cccc4[nH]cc(c34)C[C@H]21	21.8 µM (active) and 7.16 µM (active)
CC(C)(C#N)C(C)(C)C#N	inactive
[Cl-].[Cl-].[Hg+2]	5.42 µM (active) and 3.86 µM (active)
O=C([O-])c1ccccn1.O=C([O-])c1ccccn1.O=C([O-])c1ccccn1.[Cr+3]	inactive
C[C@H]1O[C@H](OC2[C@@H](O)[C@@H](O)C(O)[C@H](O)[C@H]2O)[C@@H](N)C[C@@H]1N=C(N)C(=O)O (stereo not given in full)	inactive
Nc1cc(Cl)cc(C(=O)O)c1Cl	inactive
CCCCCBr	inactive
CC(C)(C)NCC(O)c1ccccc1Cl (stereo not given)	inactive
O=C(CCl)CCl	inactive
O=C(NCNC(=O)NC1C(=O)NC(=O)N1CO)NC1C(=O)NC(=O)N1CO (stereo not given)	inactive
Cc1nc2ccccc2c(=O)n1-c1ccccc1Cl	inactive
CC(C)(C)OOC(C)(C)CCC(C)(C)OOC(C)(C)C	inactive
O=C=NC1CCCCC1	inactive
CCOP(=S)(OCC)Oc1ccc(S(C)=O)cc1 (stereo not given)	inactive
O=C(O)C(O)C(O)C(=O)O (stereo not given)	inactive
CCOC(C(=O)OCCN(C)C)(c1ccccc1)c1ccccc1	inactive
C[C@H]1[C@@H]2Cc3ccc(O)cc3[C@@]1(C)CCN2C	inactive
CN1CC[C@]23c4c5ccc(O)c4O[C@H]2[C@@H](O)C=C[C@H]3[C@H]1C5	inactive
c1ccc2sc(SNC3CCCCC3)nc2c1	inactive

SMILES	Potency
CCCC1CCCCN1 (stereo not given)	inactive
OC[P+](CO)(CO)CO	inactive
O=C(Cc1ccccc1)c1ccccc1	inactive
Clc1ccccc1	inactive
NP(N)(=O)NC(=O)c1ccc(F)cc1	inactive
CN(C)c1ccc(N=O)cc1	3.87 µM (active) and 15.4 µM (active)
C1CCNCC1	inactive
C=C(C)C(=O)OCCCCOC(=O)C(=C)C	inactive
CC1(C)CC(=O)CC(C)(C)N1[O]	inactive
N#CC(C#N)=Cc1ccc(O)c(O)c1	inactive
CC(O)CN1CCN(CC(=O)[O-])CCN(CC(=O)[O-])CCN(CC(=O)[O-])CC1.[Gd+3] (stereo not given)	inactive
CC[N+]1(C)CCCC(OC(=O)C(O)(c2ccccc2)c2ccccc2)C1 (stereo not given)	inactive
COc1ccccc1N1CCNCC1	inactive
O=CC=O	inactive
CC(Cc1ccccc1)NCc1ccccc1Cl (stereo not given)	inactive
C=CCc1ccccc1O	inactive
CCSCc1ccccc1OC(=O)NC	inactive
Cc1ccc2c(C)cccc2c1	inactive
CC(CC(C(N)=O)(c1ccccc1)c1ccccc1)N(C)C (stereo not given)	inactive
OCCSSCCO	inactive

From PubChem BioAssay (Tox21)
